Cycloheximide cs: counter-screen for Shiga toxin inhibitors: cycloheximide protein synthesis inhibition; max response, %; 300,000 tested, 12% active; cell reporter, cycloheximide protein synthesis inhibition counterscreen; AID 2314; in the data active means max response mostly above about 13%, no sharp cut-off; inactive means mostly below about 14%; further: read at 38.3 µM for the half of the compounds with a filed dose
AmpC detergent: blocks E. coli AmpC beta-lactamase in detergent assay; AmpC hydrolysis of nitrocefin, absorbance 480 nm, 0.01% Triton; Potency, µM (top dose mostly 114 µM), hits mostly inhibitors; 370,000 tested, 0.041% active; AID 485294; further: nearly all actives have a fitted effect of over 25% in size
Target sequence (P00811 whole entry, looked up): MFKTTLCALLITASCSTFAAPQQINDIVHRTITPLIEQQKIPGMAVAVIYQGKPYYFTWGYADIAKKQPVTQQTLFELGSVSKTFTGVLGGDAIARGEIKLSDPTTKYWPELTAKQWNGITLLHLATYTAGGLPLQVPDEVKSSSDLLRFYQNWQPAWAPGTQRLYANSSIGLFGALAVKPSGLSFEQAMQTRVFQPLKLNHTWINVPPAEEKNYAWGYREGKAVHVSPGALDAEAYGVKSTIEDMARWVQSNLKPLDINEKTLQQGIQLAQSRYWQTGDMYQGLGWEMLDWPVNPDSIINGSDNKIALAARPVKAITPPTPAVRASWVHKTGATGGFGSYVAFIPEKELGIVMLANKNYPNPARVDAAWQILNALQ
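20 mM phosphate pH 7.0 + 0.01% (detergent screen) or 0.0001% Triton X-100; 5.3 nM AmpC reagent; cpd preinc 15 min RT; nitrocefin (800 uM stock) to start; A480 q20 s × 4 min; Activity was normalised to no-enzyme and no-compound control wells.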
AmpC no deterg: inhibitors of E. coli AmpC beta-lactamase without detergent; P00811; AmpC nitrocefin hydrolysis, absorbance 480 nm, 0.0001% Triton; Potency, µM (titrated, usually from 57.1 µM), hits mostly inhibitors; 330,000 tested, 0.52% active; AID 485341; further: nearly all actives have a fitted effect of over 20% in size
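AmpC (5.3 nM in the dispensed reagent) in 20 mM phosphate pH 7.0 with 0.01% (detergent screen) or 0.0001% Triton X-100 was preincubated with compounds for 15 min at room temperature. Nitrocefin was then added from an 800 uM solution, and hydrolysis was followed at 480 nm.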
Shiga inhibitor: Shiga toxin inhibition. inhibition, % at 38.7 µM. Vero cells, Shiga toxin protein synthesis inhibition reporter. 290,000 tested, 9.2% active; in the data active means inhibition mostly above about 28%, no sharp cut-off; inactive means mostly below about 43%
NS1 inh: inhibitors of influenza NS1 protein function | AID 2326 | Potency, µM (top dose mostly 46.1 µM) | 270,000 tested, 0.4% active; calls by dose curve; further: actives are rising curves; nearly all actives have a fitted effect of over 50% in size
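Read-out: OD600 growth recovery of NS1-expressing budding yeast. Cells grown overnight at 30C in -URA glucose medium, washed, resuspended and diluted 1:100 in 2% galactose assay medium, pH 6.0. Same strain lacking NS1 served as positive control.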
Hits are given with their value; - = inactive; ? = inconclusive; . = no result given; + = active, no number. Only a selection was taken, and hits are over-represented in it overall. Unless noted, the call rests on the fitted dose curve; in most records, active means well fitted curve in the direction sought with a large enough effect; inconclusive means small, poorly fitted or top-dose-only effect, or another doubt; inactive means no such curve, though single readings can be large; an effect the other way counts as inactive or inconclusive.

SMILES	Cycloheximide cs	AmpC detergent	AmpC no deterg	Shiga inhibitor	NS1 inh
CC(C)c1ccc(C(O)Cc2nc3ccccc3n2C)cc1 (configuration not stated)	60.4	-	-	127.2	-
Cc1ccc(-n2nc(-c3ccccc3)cc2Nc2ccccc2N)cc1	-	-	-	-	?
O=C1CN(S(=O)(=O)c2c(F)cccc2F)CCN1S(=O)(=O)c1ccc2c(c1)OCCO2	-	.	.	-	.
Cc1ccc(NC(=O)COc2cccc3c2OC(C)(C)C3)c(O)c1	.	-	-	.	.
O=S(=O)(Nc1cccc(-n2cnnn2)c1)c1ccc(Cl)nc1	-	-	-	-	-
COC(=O)c1ccccc1OCC(=O)NC1CCCCC1	27	-	-	132	-
Cc1ncc(COP(=O)(O)O)c(C)c1O	.	.	.	.	-
O=C(COC(=O)CCC(=O)c1cccs1)NC1CCCCC1	.	?	-	.	.
CCOc1ccc(NC(=O)C(C)Sc2nnnn2C)cc1 (configuration not stated)	11	-	-	-	-
COc1ccccc1C1=NN(C(=O)c2ccccc2)C(c2ccc(Br)cc2)C1 (configuration not stated)	17	-	-	-	-
COc1cc(OC)cc(C(=O)Nc2ccc(CN3CCCCC3)cc2)c1	-	-	-	-	-
O=C1/C(=C/c2cccc(O)c2)SC(=S)N1CC1CCCO1 (configuration not stated)	32	-	-	72	-
COc1ccc(C(=O)NNC(=O)C2CCCO2)cc1 (configuration not stated)	-	?	-	-	-
CCCN(CC(=O)Nc1ccccc1C)C(=O)c1ccc(OCc2c(C)noc2C)cc1	.	?	-	.	.
O=[N+]([O-])c1cccn2cc(-c3ccc(Br)cc3)nc12	44.3	-	-	66.7	-
CC1CCc2nc(N)c(C#N)c(-c3ccncc3)c2C1 (configuration not stated)	-	-	-	-	?
Cc1cccc(NC(=O)CCCCCN2C(=O)c3ccccc3C2=O)n1	-	-	7.08µM	-	-
[O-]/[N+](=C\C=C\c1ccccc1)c1ccccc1	50	-	-	133	-
Cc1ccc(C=Nc2ccccc2C(N)=O)cc1	47	-	-	71	-
O=C(COc1ccc(F)cc1)c1c(O)cc(O)cc1O	48	-	?	119	?
O=C(Nc1ccccn1)c1ccc2ccccc2c1O	40	-	-	66	-
CN(CCCC(=O)N1CCN(c2ncccn2)CC1)S(=O)(=O)c1ccc(F)cc1	.	.	-	.	.
Cc1ccc(SCCc2ccc(C)nc2)cc1	21.6	-	-	+	-
O=C(Nc1cnc2sccn2c1=O)c1ccc(Cl)cc1Cl	38	-	-	120	-
CN(Cc1ccccc1)C(=O)C(C(=O)c1ccc(F)cc1)n1cc(Cl)ccc1=O (configuration not stated)	41	-	-	48	.
SMILES	Cycloheximide cs	AmpC detergent	AmpC no deterg	Shiga inhibitor	NS1 inh
CC(C)COC(=O)N1C(COCc2ccccc2)CCC=CS1(=O)=O (configuration not stated)	-	.	.	-	.
C/C(=N\Nc1ccc([N+](=O)[O-])cc1)c1ccc(-n2nncc2C)cc1	-	?	-	-	-
Cc1cc(C)cc(OCCn2nnc3ccccc32)c1	47	-	-	58	-
COc1ccc2oc(=N)c(C(=O)Nc3cccc(C)c3C)cc2c1	30	-	-	49	-
COc1ccccc1C(O)Cc1nc2ccccc2n1C (configuration not stated)	63	-	-	108	-
CSc1nnc(C(C)(C)C)c(=O)n1/N=C/c1ccccc1	-	-	-	-	-
CN(C)S(=O)(=O)Nc1ccc(-c2cn3ccsc3n2)cc1	.	-	.	.	.
Cc1cc(C(=O)CN2C(=O)NC3(CCCCC3)C2=O)c(C)n1Cc1ccc2c(c1)OCO2	27	-	-	96	-
CC1Cc2cc(-c3csc(N)n3)ccc2O1 (configuration not stated)	26	?	-	36	-
CC(C)(CO)NC(=O)c1ccc2nc(Cc3cccc(Cl)c3)oc2c1	26	?	-	26	-
COCCCNC(=O)C1CCN(C(=O)c2oc3cc4sc(N(C)C)nc4cc3c2C)CC1	35.8	-	-	60.5	-
COc1ccc(CC(=O)NCC2CCCN(Cc3ccccc3OC)C2)cc1 (configuration not stated)	-	-	-	-	-
O=C(NNC(=O)c1ccccc1Cl)c1ccncc1	-	-	-	-	-
O=C(COC(=O)c1ccc(S(=O)(=O)NCc2ccco2)cc1)Nc1ncc(Cl)cc1Cl	-	-	-	-	-
CCN1CCN(Cc2ccc(NC(=O)Nc3cccs3)cc2)CC1	41	-	-	40	-
CCC(C)CCCCNC1=NCCS1 (configuration not stated)	-	-	-	-	.
COc1ccc(N(Cc2cccs2)C(=O)c2ccc(Br)o2)cc1	.	-	.	.	.
COc1ccc(N2CCN(C(CNS(=O)(=O)c3c(C)cc(C)cc3C)c3ccco3)CC2)cc1 (configuration not stated)	.	-	.	.	.
Cn1cc(C(=O)N2CCN(c3cccc(C(F)(F)F)c3)CC2)c2c3ccccc3n(C)c2c1=O	.	-	.	.	.
COc1ccc(F)cc1C1=CC(=O)C[C@H](c2ccc3c(c2)OCO3)C1	.	-	-	.	.
O=C(O/N=C1/CCSc2ccccc21)c1ccccc1	39	-	-	40	-
COc1cccc(-n2cnc3scc(-c4cccs4)c3c2=O)c1	-	-	-	-	-
Cc1ccc(C2C=C(c3ccc(F)cc3)Nc3nc(CCCO)nn32)cc1 (configuration not stated)	.	-	.	.	.
O=C(NCc1cccc(Br)c1)c1cnn(-c2ccc(F)cc2)c1-n1cccc1	.	-	.	.	.
O=[N+]([O-])c1nn(-c2ccc3c(c2)OCCO3)n(O)c1=Nc1ccccc1	142	-	-	168	-
SMILES	Cycloheximide cs	AmpC detergent	AmpC no deterg	Shiga inhibitor	NS1 inh
O=c1c2cc(NC(=S)NC3CCCCC3)ccc2nc2n1CCCCC2	-	-	-	-	-
NC(=S)Cc1nc(-c2ccc(Cl)cc2)cs1	-	-	-	79.7	.
Cc1ccc(NC(=O)CN2C(=O)N/C(=C\c3ccco3)C2=O)cc1	.	.	-	.	.
COc1ccccc1NC(=O)C(C)OC(=O)CSCC(=O)Nc1cc(C)on1 (configuration not stated)	.	-	-	.	.
O=C(CCC(=O)Nc1ccccc1)N/N=C/c1ccncc1	23	-	-	-	-
O=C(O)Cc1csc(Nc2cccc(Cl)c2)n1	15.6	-	-	-	-
CCOC(=O)c1csc(NC(=O)c2ccccc2)n1	49	-	-	129	-
Cn1nnc(NC(=O)c2ccccc2)n1	-	?	-	-	-
O=C(CCN1CCCCC1)Nc1ccc2c(c1)C(=O)c1ccc(NC(=O)CCN3CCCCC3)cc1C2=O	-	.	.	-	.
CCc1nc2sc3c(c2c(=O)n1N)CC(C)(C)OC3	-	?	-	-	-
Cc1ccc(/C=N/N2CCN(Cc3ccc(Cl)cc3)CC2)o1	-	-	-	-	-
Cc1ccc(C)c(NC(=O)CN2CCCN(Cc3cccc(Cl)c3)S2(=O)=O)c1	.	-	.	.	.
CC1(C)CC(=O)c2cnc(NCc3ccco3)nc2C1	14	?	-	-	-
O=C(CC1CCCCC1)NCc1ccccc1Cl	38.4	-	-	-	-
Cc1ccc(CNC(=O)C2CC(c3ccccc3[N+](=O)[O-])=NO2)cc1 (configuration not stated)	13	?	-	-	-
COc1ccc2nc3cccc(OC)c3nc2c1	43.6	-	-	62.8	.
